Laboratory results from PubChem BioAssay AID492956 (The Scripps Research Institute Molecular Screening Center, 2010).
Out of some 340,000 compounds screened, about 3,300 (0.97%) were called active. The full list was thinned out, with actives kept by preference. Values without a mark were called inactive.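 The calls were made as follows: active = inhibition above the mean over all tested compounds plus 3 SD (cut at about 30% in these data); inactive = the rest.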

Molecular target: Platelet-activating factor acetylhydrolase 2, cytoplasmic (Homo sapiens) (UniProt Q99487)
Assay: inhibition of cytoplasmic PAF acetylhydrolase 2 – biochemical, fluorescence polarization, human, primary screen (AID 492956);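 also: inhibitors block probe labeling of enzyme so polarization drops; 0% = enzyme with DMSO and 100% = wells lacking PAFAH2 protein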
Conditions: recombinant PAFAH2, FP-rhodamine activity probe, at 3.39 µM, active compounds read high

SMILES | inhibition
C=CCN1C(=O)NC(=O)/C(=C/c2ccc(OCC(=O)Nc3ccc(C)cc3)cc2)C1=O | 5.48%
Cc1cccc(N2C(=O)NC(=O)/C(=C\c3cnn(-c4ccccc4)c3)C2=O)c1 | 38.8% (active)
COc1ccc2[nH]c3c(c2c1)CCN[C@H]3C | -4.46%
CC(C)c1ccc(-n2c(O)c(/C=N/N3CCOCC3)c(=O)[nH]c2=S)cc1 | -8.3%
NCCc1ccc(S(=O)(=O)F)cc1 | 86% (active)
COc1ccc(-n2c(-c3ccccc3)nc3ccccc3c2=O)cc1 | -4.87%
O=C(COC(=O)c1ccccc1)Nc1ccc(Cl)cc1C(=O)c1ccccc1 | 45% (active)
COc1cccc(N2C(=O)NC(=O)/C(=C\c3cn(C)c4ccccc34)C2=O)c1 | 53% (active)
C[C@]12CCCCC1=CC(=O)C1C2CC[C@@]2(C)C1C[C@@H](F)[C@@H]2O (stereo not given in full) | 2.89%
CC12CCC(O)CC1CCC1C2CCC2(C)C(C(=O)CC(O)C(F)(F)F)CCC12 (stereo not given) | 2.7%
COc1ccccc1N=C1SCCCN1C | 5.93%
CN1CCN(C(=S)SCC(=O)Nc2ccc(Cl)cc2C(=O)c2ccccc2)CC1 | 5.69%
COc1ccc(N2C(=O)/C(=C/c3ccco3)C(=O)NC2=S)cc1 | 59.1% (active)
O=C(CCNS(=O)(=O)c1ccccc1)Nc1ccc(Cl)cc1C(=O)c1ccccc1 | -0.4%
COc1ccc(C(=O)C2CCCN(Cc3ccc(C)s3)C2)cc1OC (stereo not given) | 1.55%
CCN1CCN(c2nc3c(c(=O)[nH]2)CCC3)CC1 | 1.82%
CC(Cc1cccs1)NCc1ccc(Cl)cc1 (stereo not given) | 4.46%
CC(C)CN1CCN(Cc2ccccc2C(F)(F)F)CC1CCO (stereo not given) | 4.28%
CCN(CC)C(=O)Oc1ccc(NC(=O)N2CCOCC2)cc1 | 6.33%
Cc1ccnc(-n2c(C)cc(/C=C3\C(=O)NC(=S)N(C)C3=O)c2C)c1 | -2.99%
CCc1nc2ccccc2c(=O)n1-c1cccc(OC)c1 | 0.9%
N=c1ccccn1Cc1ccccc1 | 1.19%
O=C(N/N=C/c1c(O)n(C2CC2)c(=S)[nH]c1=O)c1ccccc1Cl | -27.8%
Cc1ccc(S(=O)(=O)N(C)c2ccc(C(=O)NCC3(N(C)C)CCCCC3)cc2)cc1 | -2.88%
O=C(Cn1c(=O)n(CC2CS2)c2ccccc21)N1CCCCC1 (stereo not given) | -1.23%
O=C1NC(=O)N(c2ccc(F)cc2)C(=O)/C1=C/c1ccc2c(c1)CCCN2Cc1ccccc1 | 6.73%
CC12CCC3C(CCC4CC(=O)CCC43C)C1CC(=NO)C2=O (stereo not given) | 5.08%
CCN1CCN(c2ccc([N+](=O)[O-])cc2C#N)CC1 | 9.87%
O=C1NC(=O)N(c2ccccc2)C(=O)/C1=C/c1ccc([N+](=O)[O-])s1 | 38.4% (active)
Cc1c(C(=O)O)cccc1-n1c(C)cc(/C=C2\C(=O)NC(=O)N(c3ccc4c(c3)OCO4)C2=O)c1C | 14.2%
